The supplement of paper PMC11732987, “Enantioselective OTUD7B fragment discovery through chemoproteomics screening and high-throughput optimisation” (Communications Chemistry, 2025)

Columns and labels:
Assay in all cases: log2 ratio of Biotin-Ahx-Ub-VS probe labelling (fragment/DMSO); higher = less target engagement (more negative = stronger competition), active = hit call of the paper (q ≤ 0.05, log2 ratio ≤ -1)
Conditions in all cases: compound concentration: 200 uM; treatment time: 3 h
OTUD6B = target: T1, OTUD6B (UniProt Q8N6M0)
T1 sequence (whole entry): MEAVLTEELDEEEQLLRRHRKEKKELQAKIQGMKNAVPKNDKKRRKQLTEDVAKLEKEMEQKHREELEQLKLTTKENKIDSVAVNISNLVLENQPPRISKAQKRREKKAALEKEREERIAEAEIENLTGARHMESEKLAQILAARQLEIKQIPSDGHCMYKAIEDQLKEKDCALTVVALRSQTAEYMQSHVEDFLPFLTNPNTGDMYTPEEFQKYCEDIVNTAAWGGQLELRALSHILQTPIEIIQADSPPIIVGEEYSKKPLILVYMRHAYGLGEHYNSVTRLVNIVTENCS
Outline: (§1)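 Triplicate samples of HEK293T lysate, 495 µg each, received fragment at 200 µM or vehicle for 3 h, followed by Biotin-Ahx-Ub-VS (0.5 µM final) for 1 h. After NeutrAvidin enrichment of labelled DUBs and LysC/trypsin digestion, peptides were run by diaPASEF LC-MS/MS. The values are average log2 fragment/vehicle ratios from global-median-normalised Spectronaut label-free quantities, tested by unpaired t-test on proteins having ≥2 unique peptides.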

OTUD7B = target: T2, OTUD7B (UniProt Q6GQQ9)
T2 sequence (whole entry): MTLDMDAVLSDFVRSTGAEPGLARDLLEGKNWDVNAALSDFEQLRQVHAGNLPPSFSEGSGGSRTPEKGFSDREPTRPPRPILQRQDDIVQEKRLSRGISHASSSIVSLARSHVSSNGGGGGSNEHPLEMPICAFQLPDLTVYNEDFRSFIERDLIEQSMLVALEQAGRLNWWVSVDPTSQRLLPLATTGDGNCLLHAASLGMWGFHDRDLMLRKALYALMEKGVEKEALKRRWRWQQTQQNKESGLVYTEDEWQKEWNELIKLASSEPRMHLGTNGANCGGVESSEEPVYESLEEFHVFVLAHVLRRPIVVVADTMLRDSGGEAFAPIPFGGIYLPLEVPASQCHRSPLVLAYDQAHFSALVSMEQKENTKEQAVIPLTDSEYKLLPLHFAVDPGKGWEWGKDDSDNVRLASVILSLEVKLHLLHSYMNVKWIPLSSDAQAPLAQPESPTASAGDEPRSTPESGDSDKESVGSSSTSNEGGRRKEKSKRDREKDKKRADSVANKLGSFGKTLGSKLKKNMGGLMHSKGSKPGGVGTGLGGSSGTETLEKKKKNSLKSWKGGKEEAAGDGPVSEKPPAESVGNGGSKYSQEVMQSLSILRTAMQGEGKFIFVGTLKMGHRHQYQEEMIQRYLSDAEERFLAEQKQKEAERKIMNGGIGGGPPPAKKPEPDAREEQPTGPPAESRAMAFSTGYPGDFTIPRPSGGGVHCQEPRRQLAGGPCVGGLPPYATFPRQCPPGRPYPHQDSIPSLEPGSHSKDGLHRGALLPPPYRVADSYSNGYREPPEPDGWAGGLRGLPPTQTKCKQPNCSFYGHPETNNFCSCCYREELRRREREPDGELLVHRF
Outline: as §1

PRPF8 = PRPF8 (UniProt Q6P2Q9)
Outline: as §1

PSMD7 = target: T3, PSMD7 (UniProt P51665)
T3 sequence (whole entry): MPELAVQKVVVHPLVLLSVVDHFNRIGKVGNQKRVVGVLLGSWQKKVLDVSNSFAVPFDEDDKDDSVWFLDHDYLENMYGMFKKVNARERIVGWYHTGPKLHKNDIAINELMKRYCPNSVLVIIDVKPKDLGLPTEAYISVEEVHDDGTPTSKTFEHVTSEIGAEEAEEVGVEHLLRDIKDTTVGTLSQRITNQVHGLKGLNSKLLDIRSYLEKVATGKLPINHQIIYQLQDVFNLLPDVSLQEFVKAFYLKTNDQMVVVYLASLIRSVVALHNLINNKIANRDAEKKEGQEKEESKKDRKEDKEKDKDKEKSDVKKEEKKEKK
Outline: as §1

UCHL1 = UCHL1 (UniProt P09936)
Outline: as §1

UCHL3 = target: T4, UCHL3 (UniProt P15374)
T4 sequence (whole entry): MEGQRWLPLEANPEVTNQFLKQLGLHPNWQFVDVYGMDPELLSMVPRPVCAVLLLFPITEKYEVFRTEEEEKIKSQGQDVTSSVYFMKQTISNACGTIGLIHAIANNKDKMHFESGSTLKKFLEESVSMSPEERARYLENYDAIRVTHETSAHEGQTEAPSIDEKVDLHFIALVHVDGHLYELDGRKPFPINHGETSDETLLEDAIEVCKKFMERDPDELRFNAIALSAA
Outline: as §1

UCHL5 = target: T5, UCHL5 (UniProt Q9Y5K5)
T5 sequence (whole entry): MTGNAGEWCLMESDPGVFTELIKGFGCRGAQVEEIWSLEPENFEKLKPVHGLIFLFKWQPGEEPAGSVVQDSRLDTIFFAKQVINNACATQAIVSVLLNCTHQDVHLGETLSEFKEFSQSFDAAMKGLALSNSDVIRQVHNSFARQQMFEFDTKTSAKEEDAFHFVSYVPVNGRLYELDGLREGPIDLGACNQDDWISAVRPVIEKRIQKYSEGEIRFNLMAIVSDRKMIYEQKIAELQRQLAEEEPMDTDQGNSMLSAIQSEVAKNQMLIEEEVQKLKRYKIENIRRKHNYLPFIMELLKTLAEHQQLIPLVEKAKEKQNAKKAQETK
Outline: as §1

USP10 = USP10 (UniProt Q14694)
Outline: as §1

USP15 = target: T6, USP15 (UniProt Q9Y4E8)
T6 sequence (whole entry): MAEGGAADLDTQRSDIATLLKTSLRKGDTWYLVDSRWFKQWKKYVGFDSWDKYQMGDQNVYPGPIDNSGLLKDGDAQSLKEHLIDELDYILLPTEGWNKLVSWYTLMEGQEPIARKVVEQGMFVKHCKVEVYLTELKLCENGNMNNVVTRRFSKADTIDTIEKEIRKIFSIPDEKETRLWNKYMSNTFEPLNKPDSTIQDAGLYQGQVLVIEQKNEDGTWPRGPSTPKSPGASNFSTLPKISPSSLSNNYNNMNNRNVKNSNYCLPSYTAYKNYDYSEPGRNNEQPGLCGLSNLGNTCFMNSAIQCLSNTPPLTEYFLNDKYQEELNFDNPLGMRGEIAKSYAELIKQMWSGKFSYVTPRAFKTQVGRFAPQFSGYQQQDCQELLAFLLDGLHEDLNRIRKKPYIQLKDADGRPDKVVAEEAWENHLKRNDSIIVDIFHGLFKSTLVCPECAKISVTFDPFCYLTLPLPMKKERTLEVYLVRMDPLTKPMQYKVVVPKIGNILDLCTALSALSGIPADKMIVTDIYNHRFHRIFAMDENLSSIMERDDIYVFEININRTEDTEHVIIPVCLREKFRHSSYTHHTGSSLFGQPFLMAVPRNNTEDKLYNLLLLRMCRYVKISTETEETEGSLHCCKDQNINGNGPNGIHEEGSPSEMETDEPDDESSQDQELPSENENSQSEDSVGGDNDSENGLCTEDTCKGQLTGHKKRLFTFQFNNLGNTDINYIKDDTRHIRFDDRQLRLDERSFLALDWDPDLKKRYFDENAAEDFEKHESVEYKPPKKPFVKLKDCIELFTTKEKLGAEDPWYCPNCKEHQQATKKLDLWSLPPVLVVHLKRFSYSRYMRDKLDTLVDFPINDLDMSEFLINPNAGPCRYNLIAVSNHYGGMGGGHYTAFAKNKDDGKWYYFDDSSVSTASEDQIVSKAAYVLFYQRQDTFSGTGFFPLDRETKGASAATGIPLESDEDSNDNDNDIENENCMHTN
Outline: as §1

USP16 = USP16 (UniProt Q9Y5T5)
Outline: as §1

Measured: log2 ratio of Biotin-Ahx-Ub-VS probe labelling

Sequence of UCHL1 (P09936 whole entry, looked up): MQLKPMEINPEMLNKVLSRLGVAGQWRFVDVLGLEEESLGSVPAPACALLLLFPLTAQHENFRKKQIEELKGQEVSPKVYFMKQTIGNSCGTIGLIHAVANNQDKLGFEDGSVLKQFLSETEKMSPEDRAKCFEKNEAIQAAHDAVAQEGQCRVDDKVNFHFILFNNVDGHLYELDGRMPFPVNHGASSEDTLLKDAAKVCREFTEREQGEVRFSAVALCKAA
Sequence of USP16 (Q9Y5T5 whole entry, looked up): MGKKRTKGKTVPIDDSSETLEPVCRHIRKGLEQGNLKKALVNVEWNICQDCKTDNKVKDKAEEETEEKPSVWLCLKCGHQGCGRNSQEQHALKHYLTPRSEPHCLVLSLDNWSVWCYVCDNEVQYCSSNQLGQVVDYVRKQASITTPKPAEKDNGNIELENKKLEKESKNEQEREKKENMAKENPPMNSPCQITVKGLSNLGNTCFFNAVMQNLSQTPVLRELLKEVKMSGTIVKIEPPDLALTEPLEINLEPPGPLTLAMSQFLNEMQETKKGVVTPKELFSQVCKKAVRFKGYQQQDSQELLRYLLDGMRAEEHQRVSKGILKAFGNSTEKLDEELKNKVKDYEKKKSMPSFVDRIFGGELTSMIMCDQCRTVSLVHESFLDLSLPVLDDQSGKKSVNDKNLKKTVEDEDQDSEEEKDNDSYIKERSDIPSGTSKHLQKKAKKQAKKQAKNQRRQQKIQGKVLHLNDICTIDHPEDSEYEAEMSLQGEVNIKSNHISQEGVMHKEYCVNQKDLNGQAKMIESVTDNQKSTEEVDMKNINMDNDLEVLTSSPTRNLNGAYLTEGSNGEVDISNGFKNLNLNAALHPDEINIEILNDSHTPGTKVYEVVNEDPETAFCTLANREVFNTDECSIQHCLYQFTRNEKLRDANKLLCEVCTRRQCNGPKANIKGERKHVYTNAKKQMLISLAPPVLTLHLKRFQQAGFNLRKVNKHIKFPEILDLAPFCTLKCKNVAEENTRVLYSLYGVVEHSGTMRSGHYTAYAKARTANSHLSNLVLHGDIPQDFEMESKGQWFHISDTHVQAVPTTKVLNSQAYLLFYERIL
Sequence of USP10 (Q14694 whole entry): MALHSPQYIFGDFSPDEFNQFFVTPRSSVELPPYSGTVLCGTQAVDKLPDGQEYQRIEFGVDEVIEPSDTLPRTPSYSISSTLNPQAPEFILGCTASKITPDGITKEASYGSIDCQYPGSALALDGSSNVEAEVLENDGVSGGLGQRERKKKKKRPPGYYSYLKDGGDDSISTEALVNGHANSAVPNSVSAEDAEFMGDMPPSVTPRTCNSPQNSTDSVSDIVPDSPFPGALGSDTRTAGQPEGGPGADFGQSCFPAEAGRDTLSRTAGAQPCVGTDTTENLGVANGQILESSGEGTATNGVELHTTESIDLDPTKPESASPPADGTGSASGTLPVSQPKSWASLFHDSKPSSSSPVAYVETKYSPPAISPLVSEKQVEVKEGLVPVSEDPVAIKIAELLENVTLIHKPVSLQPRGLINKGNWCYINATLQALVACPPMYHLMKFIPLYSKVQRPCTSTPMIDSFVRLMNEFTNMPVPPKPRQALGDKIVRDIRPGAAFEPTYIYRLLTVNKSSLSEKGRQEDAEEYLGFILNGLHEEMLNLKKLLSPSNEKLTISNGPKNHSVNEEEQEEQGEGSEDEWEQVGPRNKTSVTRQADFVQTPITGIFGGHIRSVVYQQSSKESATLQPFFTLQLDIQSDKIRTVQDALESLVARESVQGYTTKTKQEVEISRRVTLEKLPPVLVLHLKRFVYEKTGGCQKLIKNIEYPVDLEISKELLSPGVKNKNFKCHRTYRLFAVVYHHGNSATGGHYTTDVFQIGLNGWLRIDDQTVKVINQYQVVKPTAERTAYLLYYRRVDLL

Cc1nc(-c2cccc(NC(=O)CCl)c2)cs1
inactive: OTUD6B -0.247 | OTUD7B -0.69 | PRPF8 0.052 | PSMD7 -0.167 | UCHL1 -0.133 | UCHL3 -0.844 | UCHL5 -0.43 | USP10 -0.202 | USP15 -0.235 | USP16 -0.418
